Vaccinia Venus: vaccinia inhibition (Venus reporter). AID 720580. Vaccinia virus Venus reporter expression, fluorescence. 330,000 tested, 0.46% active. Potency, µM (series often up to 36.5 µM), for the others: top-dose activity change, negative = inhibition, actives largely listed as inhibitors; calls by dose curve; tested in A549 cells; also: potency is read from the fitted curve at half-maximal effect; nearly all actives have a fitted effect of over 30% in size
HCMV inh: blocks human cytomegalovirus replication; HFF cells, HCMV-luciferase reporter, 72 h; active compounds read low; activity change, negative = inhibition, % at 57.5 µM; 410,000 tested, 4.5% active; AID 1259415; in the data active = activity change below about -60%; inconclusive = no clear call, values can overlap the other calls; inactive = above about -39%
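Two compound doses tested in HFFs infected with HCMV-luciferase, MOI 1 PFU/cell, 72 h at 37C. Lysate luminescence read with OneGlo; data normalized against buffer-only and 10uM Salinomycin inhibitor controls.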
Vaccinia mCherry: inhibitors of vaccinia virus infection (mCherry reporter signal) | 310,000 tested, 0.63% active | Vaccinia virus mCherry reporter infection, fluorescence | Potency, µM (highest dose often 36.5 µM), for the others: at the top dose activity change, negative = inhibition, usual class: inhibitors; calls by dose curve; tested in A549 cells; also: potency is read from the fitted curve at half-maximal effect; nearly all actives have a fitted effect of over 35% in size
Marburg entry inh: blocks Marburg virus binding to or entry into cells; Marburg virus pseudotyped entry inhibition, cell reporter; Potency, µM (highest dose often 37.8 µM), without a hit: at the top dose activity change, negative = inhibition, actives largely listed as inhibitors; 300,000 tested, 1.8% active; calls by dose curve; tested in HEK293 cells; also: potency is read from the fitted curve at half-maximal effect
FMDV antiviral: foot and mouth disease virus antiviral activity | FMDV antiviral cell-based qHTS | Potency, µM (highest dose often 57.9 µM), for inactives: at the top dose activity change, negative = inhibition, actives largely listed as inhibitors | 410,000 tested, 1.2% active; calls by dose curve; tested in HEK293T cells; also: read-out not given here; potency is read from the fitted curve at half-maximal effect; nearly all actives have a fitted effect of over 45% in size
LASV entry inh: blocks Lassa virus binding to or entry into cells | AID 540256 | 300,000 tested, 1.2% active | Lassa virus pseudotype entry inhibition, cell reporter | Potency, µM (highest dose often 37.9 µM), inactives show at the top dose activity change, negative = inhibition, most hits filed as inhibitors; calls by dose curve; tested in HEK293 cells; also: potency is read from the fitted curve at half-maximal effect; nearly all actives have a fitted effect of over 50% in size
An asterisk follows results filed as active; i = inactive; ? = inconclusive; / = not tested or not shown; [ ] = another dose, or the depositor's remark. An excerpt weighted towards active compounds, which were near 6.5% of everything screened. % is scaled to controls: 0 for no effect and ±100 for the full control effect.

SMILES	Vaccinia Venus	HCMV inh	Vaccinia mCherry	Marburg entry inh	FMDV antiviral	LASV entry inh
CCOC(=O)c1cnn(-c2sc(C(=O)OCC)c(C)c2C(=O)OCC)c1N	-16.0%	-68.4*	-2.0%	2.8%	/	3.3%
COc1cc(CNC(C)(C)CO)ccc1OCC(=O)NC(C)(C)C	-10.5%	4.5	-12.5%	?	-12.3%	4.1%
COCc1ccc(CN2CCOc3c(O)cc(-c4cc(C)c5ccc(F)cc5n4)cc3C2)o1	-14.9%	/	-18.1%	/	8.1%	/
CCNc1ncc2nc(-c3ccc(Cl)cc3)c(=O)n(CCC#N)c2n1	/	/	/	/	-4.7%	/
COCCn1c(SCC(=O)Nc2ccc(F)c(Cl)c2)nc2c(oc3ccccc32)c1=O	-21.7%	-79.7*	?	11.6%[46.1 µM]	-2.2%	/
CCCCN(C)C(=O)c1ccc2c(c1)N(Cc1cccc(Cl)c1)C(=O)c1ccccc1S2=O (stereo not drawn)	-12.3%	-81.4*	-15.6%	/	-8.5%	?
O=C(Cn1ccc2cc(S(=O)(=O)N3CCCCC3)ccc21)NCCc1ccccc1Cl	-19.9%	-15.9	-21.6%	/	26.5%	-17.8%[46.1 µM]
O=C1[C@H]2[C@H]3[C@H](O)[C@H](O)C/C(=N\OC[C@@H](O)COCc4ccco4)[C@H]3CC[C@H]2C(=O)N1C[C@@H]1CCCO1	/	/	/	-0.9%[14.2 µM]	/	/
COCCNC(=O)C1(C)CCCN(C(=O)c2c(F)ccc(C)c2F)C1 (stereo not drawn)	-8.0%	-63.6*	i	/	-16.3%	/
O=C(CSc1n[nH]c(-c2ccc(Cl)cc2Cl)n1)Nc1ccccn1	-13.3%	-39.5	-26.7%	-12.2%	-26.7%	4.6%
COc1cccc(/C=C2\SC(=O)N(CC(=O)NC3CCS(=O)(=O)C3)C2=O)c1 (stereo not drawn)	/	0.0	/	/	5.1%	/
C[C@]12CCC3[C@@H](CC[C@@H]4C[C@H](O)CC[C@]34C)[C@@H]1CCC2=O (stereo partly drawn)	-18.3%	-74.7*	i	/	-0.6%	/
CCCCCOC(=O)C1=C(C)Nc2ncnn2C1c1cccs1 (stereo not drawn)	?	-13.5	?	?	?	20.6µM*
Cc1ccc(C(C(=O)NC2CCCCC2)N(C(=O)CCCC(=O)Nc2ccccn2)c2ccc3c(c2)OCCO3)cc1 (stereo not drawn)	/	-62.7*	/	19.9%	28.2%	-11.3%
O=C(Nc1cccc(S(=O)(=O)N2CCCC2)c1)c1cc(-c2ccccn2)nc2ccccc12	0.7%	4.5	i	7.94µM*	-27.3%	?
CCOC(=O)c1c(C)[nH]c(C(=O)C(C)Sc2ccc(Cl)cc2)c1C (stereo not drawn)	7.08µM*	74.7	-12.4%[1.46 µM]	?	20.9%	?
COc1cc(/C=C/C(=O)OCC(=O)N2CC3(C)CC2CC(C)(C)C3)ccc1O (stereo not drawn)	-23.3%	-73.3*	i	-36.9%	?	?
CCN(CC)c1ccc(/C=C(\C#N)C(N)=O)cc1	?	16.4	-15.8%	?	37.8%	?
CC(O)CNC(=O)C(=O)Nc1c2c(nn1-c1ccc(Cl)cc1)CSC2 (stereo not drawn)	-8.7%	-1.1	-8.8%	/	-16.1%	0.4%[46.1 µM]
CCCCCCn1c(=O)n2n(c1=O)C[C@]1(OC(=O)NCC3CCCCC3)CN(S(=O)(=O)c3ccc(C)cc3)C[C@]1(O)C2	10µM*	11.7	?	/	?	/
CC(c1ccco1)N(C(=O)c1ccc(F)cc1)c1ccccn1 (stereo not drawn)	-1.8%	-27.1	i	11.6%	6.7%	6.6%
CCc1ccc(C2C(C(=O)Nc3ccc(Cl)cc3)=C(C)Nc3ncnn32)cc1 (stereo not drawn)	-7.7%	8.8	-9.1%	-4.7%[46.1 µM]	-15.8%	-0.9%[46.1 µM]
COc1ccccc1NCC(=O)N/N=C/c1c(O)ccc2ccccc12	/	-94.8*	/	/	-6.2%	/
Cc1ccc(C)c(-n2nnnc2SCC(=O)c2ccc3c(c2)NC(=O)CO3)c1	/	-83.9*	/	?	?	?
Cc1ccc2c(c1)[C@H]1[C@H](CO2)[C@H](c2ccccc2)[C@]2(C)C(=O)Nc3ccc(Cl)cc3C(=O)N12	?	-32.7	-24.3%	/	-23.1%	/
SMILES	Vaccinia Venus	HCMV inh	Vaccinia mCherry	Marburg entry inh	FMDV antiviral	LASV entry inh
COc1nc(N(C)C)nc(N(OC)S(=O)(=O)c2ccccc2Cl)n1	-23.2%	10.9	-10.9%	-25.2%	-17.7%	?
CC(C)(C)c1ccc(C(=O)NCCOc2ccccc2)cc1	-9.8%	?	-3.0%	1.58µM*	20µM*	?
CN(C(=O)OC(C)(C)C)c1ccc(-c2nc3ccccc3s2)cc1	/	-94.8*	/	/	100µM*	/
Cc1cc(C)n(Cc2ccc(C(=O)O)cc2)n1	-14.7%	-64.8*	i	8.1%	/	4.0%
COc1ccc(NC(=O)c2ccc(-c3nc(CSc4ccc(C)cc4)c(C)o3)cc2)cc1Cl	-25.6%	-36.4	-24.3%	/	?	-3.5%[46.1 µM]
CCCCn1c(CN2CCN(c3cccc(Cl)c3)CC2)nc2c1c(=O)[nH]c(=O)n2C	-25.5%	-1.4	-15.5%	1.3µM*	-8.5%	?
CC(c1ccccc1)N(CCC(c1ccccc1)C1CCOC(C)(C)C1)C(=O)c1ccco1 (stereo not drawn)	-9.0%	-100.6*	-12.7%	3.98µM*	?	?
COc1ccc(NC(=O)Cc2ccc(Cl)c(Cl)c2)cn1	-13.4%	1.3	i	/	3.1%	/
CN(/N=C/c1ccc(O)cc1O)c1nc(-c2ccccc2)cc(-c2ccccc2)n1	20µM*	-61.9*	?	?	-3.7%	3.3%
CCN(c1ccccc1)S(=O)(=O)c1ccc(N)c(OC)c1	-17.4%	11.9	-8.3%	3.16µM*	0.9%	?
CCc1nnc(N/N=C/c2ccc(N3CCC(C)CC3)c([N+](=O)[O-])c2)n1N	?	-18.9	10µM*	?	2.2%	?
CCOC(=O)C(C(=O)OCC)C(Nc1ccc(Br)cc1)c1ccccc1 (stereo not drawn)	/	4.6	/	-13.0%	12.6µM*	16.7%
Cc1ccc(CN2C(=O)CCC2(C)c2nnnn2-c2ccc3c(c2)OCCO3)cc1 (stereo not drawn)	5.8%	10.0	-8.1%	/	-8.6%	/
Cc1cccc(NC(=O)CSc2nc(=O)n(CCN3CCOCC3)c3c2CCC3)c1C	-9.9%[7.34 µM]	-35.9	-10.1%[7.34 µM]	/	-16.3%	-2.7%[46.1 µM]
O=C(c1ccc2c(c1)N(Cc1cccc(Cl)c1)C(=O)c1ccccc1S2(=O)=O)N1CCC(Cc2ccccc2)CC1	-14.0%	?	-5.6%	/	-7.5%	-20.2%[46.1 µM]
COc1ccc(O)c(-c2c(-c3ccc(Cl)cc3)n[nH]c2C)c1	?	1.2	-26.1%	16.6%	?	2.6%
CCN(c1ccccc1)S(=O)(=O)c1ccc(F)c(C(=O)Nc2ccc(C)cc2)c1	-12.7%	-29.4	-12.4%	/	0.0%	?
Cc1cc(S(=O)(=O)Nc2ccc(C(=O)NCC3(N4CCCCC4)CCCCC3)cc2)ccc1F	-5.3%	-4.9	-13.6%	11.2µM*	-23.4%	?
CCN(CC(=O)Nc1c(C(=O)OC)[nH]c2ccc(Cl)cc12)c1ccc2c(c1)OCO2	?	-19.8	/	?	-9.8%	12.6µM*
Cc1ccc(C)c(Cn2nnc3c(=O)[nH]c(C4CCN(C(=O)c5cccs5)CC4)nc32)c1	-20.7%	37.2	i	?	?	?
